From PubChem BioAssay (NCATS) come the findings set out here.

SMILES strings stand for the structures. Results filed as inconclusive are left out. The source made the active and inactive calls. Unless noted, calls follow the shape of the dose curve; as a rule, active = well fitted curve in the direction sought with a large enough effect; inconclusive = small, poorly fitted or top-dose-only effect, or another doubt; inactive = no such curve, though single readings can be large; an effect the other way counts as inactive or inconclusive.

Assay [1] addresses Lysosomal acid glucosylceramidase (Homo sapiens) (UniProt P04062). Briefly: Glucocerebrosidase-p2 (AID 348; in the data active = potency below about 10 µM; also: potency is read from the fitted curve at half-maximal effect). The following applies: purified GBA, blue fluorogenic substrate, 40 min. In a few lines:
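Normal human glucocerebrosidase (0.2 nM) with blue fluorogenic substrate (80 uM final) in citrate/phosphate pH 5.9 with 10mM sodium taurocholate, 0.01% tween-20; 40 min RT, NaOH/glycine stop; fluorescence Ex 365/Em 440; AC50 from a titration from 0.6 nM upwards.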

Assay [2] can be described thus: AP1 Signaling Pathway (AID 357; active = well fitted curve in either direction with a large enough effect, not every such curve was filed as active; also: % is scaled to controls: 0 for no effect and ±100 for the full control effect). Particulars: ME-180 AP-1-bla reporter, EGF-induced, beta-lactamase ratio, 5 h; at 7.69 µM (top of the series) unless noted. The method in brief:
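AP-1-bla ME-180 cells with beta-lactamase reporter under AP-1 response element, stimulated with EC50 EGF; compounds titrated, 5 hours at 37 degrees Celsius. CCF4 read at 460/530 nm ratio; positive and negative modulators judged by AC50.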

For assay [3], the target named is Cytochrome P450 1A2 (Homo sapiens) (UniProt P05177). The assay is described as follows: p450-cyp1a2 (AID 410; calls by dose curve; also: potency is read from the fitted curve at half-maximal effect). The following applies: recombinant CYP1A2, luciferin-ME demethylation, luminescence; series mostly up to 57 µM. The method in brief: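 20nM CYP1A2, 100uM Luciferin-ME (=Km), 100mM KPO4; cpd 10 min RT; +NADPH regen, 60 min RT; stop/detect 20 min; luminescence. Normalized to furafylline 57 uM = full inhibition.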

Assay [4] can be described thus: NFAT Signaling Pathway (AID 444; active = well fitted curve in either direction with a large enough effect, not every such curve was filed as active;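 also: carbachol stimulus at about its EC50 of 1 µM final; % is scaled to controls: 0 for no effect and ±100 for the full control effect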). The following applies: Jurkat NFAT-bla M1, carbachol, beta-lactamase ratio, 5 h; at 7.69 µM (top of the series) unless noted. The method in brief: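 Read-out: CCF4 FRET ratio (460 nm/530 nm) after 1 h RT dye loading, used for %activity and AC50 from titration series. Cells: Jurkat NFAT-β-lactamase/M1 line, treated with compound plus 1 uM carbachol for 5 h, 37 °C.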

Assay [5] in a line: Stat Signaling Pathway (AID 446; active = well fitted curve in either direction with a large enough effect, not every such curve was filed as active;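 also: ME-180 cervical cancer cells given 40 pM IL-6 alongside compound; SIE-controlled beta-lactamase reporter measured as 460/530 nm FRET emission ratio; % is scaled to controls: 0 for no effect and ±100 for the full control effect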). The following applies: ME-180 (cervical carcinoma) SIE beta-lactamase reporter, IL-6 stimulated, 5 h; at 7.69 µM (top of the series) unless noted. The method in brief: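 Overnight-plated ME-180 cells bearing a STAT Inducible Element beta-lactamase reporter; 5 h co-exposure to compound and 40 pM IL-6; values normalized to 300 pM IL-6 and 125 nM JAK inhibitor controls.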

Assay [6] deals with Glucocorticoid receptor (Homo sapiens) (UniProt P04150). Briefly: GR-GFP Redistribution (AID 450;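 active = compounds whose dose series gives a full or clear partial fitted curve of increased nuclear translocation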; also: potency is read from the fitted curve at half-maximal effect). The following applies: U2OS GR-GFP nuclear translocation, laser cytometry, 2 h.
Assay [7] shares this target. The assay is described as follows: GR-EFC Redistribution (AID 451; calls by dose curve; also: potency is read from the fitted curve at half-maximal effect). The following applies: CHO-K1 GR-EFC translocation, beta-gal luminescence, 2 h. The method in brief: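 Translocation of GR-ED fusion to nuclear EA restores b-gal, read by luminescence after 1 h room-temperature detection. Engineered CHO-K1 biosensor cells, 1,000/well, exposed 2 h at 37 C to titrations up to 46 uM final.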

For assay [8], the target named is Mitogen-activated protein kinase 10 (Mus musculus) (UniProt Q61831). The assay is described as follows: JNK3 AlphaScreen Assay (AID 530; active = well fitted curve in either direction with a large enough effect, not every such curve was filed as active;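 also: kinase came from lysate of stimulated human HepG2 cells; signal reports phosphorylation of biotinylated GST-cJun 1-79 at Ser73 with 10 µM ATP; % is scaled to controls: 0 for no effect and ±100 for the full control effect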). Particulars: JNK3 lysate, c-Jun phosphorylation; series mostly up to 57.1 µM. The method in brief:
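Kinase buffer: 20 mM Tris-HCl pH 7.6, 10 mM MgCl2, 1 mM DTT, 0.1 mM Na3VO4, 0.01% Tween-20; ATP 10 uM. Substrate biotin-GST-cJun(1-79), enzyme from activated HepG2 lysates. Detection by Ser73 phospho-antibody AlphaScreen.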
For orientation: In Alpha technology, singlet oxygen from a donor bead excites a nearby acceptor bead.

The target in assay [9] is 3',5'-cyclic-AMP phosphodiesterase 4B (Homo sapiens) (UniProt Q07343). The assay is described as follows: qHTS Assay for Inhibitors of PDE-IV (AID 607; active = well fitted activation curve with a large enough effect in the main read-out, with a control signal flat, not every such curve was filed as active; also: % of control where 0% means no effect). The following applies: HEK293 ACTOne CNG channel cells, membrane potential fluorescence; series mostly up to 22.9 µM. The method in brief:
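Live HEK293 cells with a modified cyclic nucleotide-gated (CNG) channel report intracellular cAMP via membrane-potential dye fluorescence (ex 535/em 590 nm). Endogenous PDE-IV was targeted. Compounds were tested at up to 22.9 uM final; RO 20-1724 100 uM served as control.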
On the technique in general: Quantitative high-throughput screening tests each substance at several concentrations.

For assay [10], the target named is Cytochrome P450 3A4 (Homo sapiens) (UniProt P08684). Briefly: qHTS Assay for Activators of Cytochrome P450 3A4 (AID 885). Also: nearly all actives have a fitted effect of over 65% in size. Particulars: recombinant CYP3A4, Luciferin-PPXE luminescence, 60 min; series mostly up to 57.1 µM. In a few lines:
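Using 20nM recombinant human CYP3A4 in potassium phosphate (200mM), substrate Luciferin-PPXE at 25uM, luminescent luciferin detection followed a 60-min RT NADPH reaction; data scaled to 57 uM ketoconazole.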

Assay [11] can be described thus: Confirmation and Secondary Assay for Modulators of Hemoglobin Beta Chain Splicing at IVS2 654 locus (AID 910).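 Also: HeLa cells stably carrying EGFP split by mutant beta-globin IVS2-654 intron; % of control where 0% means no effect.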 Particulars: HeLa EGFP-654 splicing reporter, GFP fluorescence, 48 h; series mostly up to 38.3 µM. The method in brief: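 Readout: per-well total peak green fluorescence (488 nm ex, 500–520 nm em) from objects 5–250 µm, reflecting correct splicing of an EGFP-654 reporter. Compounds were applied for 2 days at 37 °C to overnight-plated HeLa EGFP-654 cells; controls were DMSO and 500 nM IVS2-654 PNA.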

The nature of assay [12]: Confirmation and Secondary Assay for Modulators of Hemoglobin Beta Chain Splicing at IVS2 705 locus (AID 930).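 Also: HeLa cells stably expressing the EGFP-705 splicing reporter; GFP fluorescence per well restored by corrected splicing of the IVS2-705 intron in EGFP; % of control where 0% means no effect.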 Particulars: HeLa EGFP-705 splicing reporter, GFP fluorescence, 48 h; series mostly up to 38.3 µM. The method in brief:
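Read-out: total peak GFP fluorescence per well (488 nm excitation, 500-520 nm emission) by laser-scanning cytometry. Cells: HeLa EGFP-705 splicing reporter, 2 days compound exposure in Optimem/2% FCS.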

Assay [13] can be described thus: qHTS Assay for Lipid Storage Modulators (AID 1519; calls by dose curve). The following applies: Drosophila S3 cells, BODIPY lipid droplet/cell ratio, laser cytometry, cells loaded with oleic acid; for activity change, negative = inhibition: at 57.5 µM (top of the series). The method in brief:
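Cells seeded at 5,000 per well were treated with compounds over a concentration series and loaded with oleic acid (400 uM, as added). Lipid droplet fluorescence (488 nm excitation, 500-530 nm channel) was read by laser-scanning cytometry and normalized to 20 uM Triacsin C.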

Assay [14] addresses Ubiquitin carboxyl-terminal hydrolase 1 (Homo sapiens) (UniProt O94782). Briefly: Inhibitors of USP1/UAF1: Pilot qHTS (AID 504865). Also: nearly all actives have a fitted effect of over 35% in size. Also: potency is read from the fitted curve at half-maximal effect. The following applies: purified USP1/UAF1, Ub-rhodamine cleavage fluorescence; series mostly up to 54.9 µM. The method in brief:
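In 50mM HEPES pH 7.8 containing 0.5mM EDTA, 1mM TCEP, 0.1 mg/ml BSA and 0.01% Tween-20, 1nM USP1/UAF1 is exposed to compound for 15 min, then Ub-Rho (150nM final) is added and fluorescence is read over time.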

The nature of assay [15]: Primary qHTS for small molecule stabilizers of the endoplasmic reticulum resident proteome: Secreted ER Calcium Modulated Protein (SERCaMP) assay (AID 1508630). Also: % is scaled to controls: 0 for no effect and ±100 for the full control effect. Particulars: SH-SY5Y GLuc-SERCaMP (Gaussia luciferase released on ER calcium loss) secretion, thapsigargin, luminescence; series mostly up to 38.4 µM. The method in brief: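 The SH-SY5Y reporter protocol was run at 3 concentrations up to 38.3 uM (primary) or 11 concentrations (follow-up): 16 h compound, 100 nM thapsigargin for 4 h, then extracellular luciferase luminescence.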

Assay [16] addresses Cytochrome P450 3A4 (Homo sapiens) (UniProt P08684). Briefly: qHTS Assay for Inhibitors and Substrates of Cytochrome P450 3A4 (AID 884). Also: potency is read from the fitted curve at half-maximal effect; nearly all actives have a fitted effect of over 50% in size. Particulars: recombinant CYP3A4, Luciferin-PPXE luminescence; series mostly up to 57.1 µM. In a few lines: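 Luminescent readout of luciferin produced by CYP3A4 (20 nM) dealkylation of Luciferin-PPXE, 25 uM (its KM). NADPH-driven reaction ran 60 min at RT after 10 min compound preincubation; data scaled to 57 uM ketoconazole as 100% inhibition.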

[17] abbreviates: measured here: cell count channel max response.
The mark [18] stands for this setting: measured here: lipid channel max response.

Sequence of Ubiquitin carboxyl-terminal hydrolase 1 (Homo sapiens) (O94782 whole entry, looked up): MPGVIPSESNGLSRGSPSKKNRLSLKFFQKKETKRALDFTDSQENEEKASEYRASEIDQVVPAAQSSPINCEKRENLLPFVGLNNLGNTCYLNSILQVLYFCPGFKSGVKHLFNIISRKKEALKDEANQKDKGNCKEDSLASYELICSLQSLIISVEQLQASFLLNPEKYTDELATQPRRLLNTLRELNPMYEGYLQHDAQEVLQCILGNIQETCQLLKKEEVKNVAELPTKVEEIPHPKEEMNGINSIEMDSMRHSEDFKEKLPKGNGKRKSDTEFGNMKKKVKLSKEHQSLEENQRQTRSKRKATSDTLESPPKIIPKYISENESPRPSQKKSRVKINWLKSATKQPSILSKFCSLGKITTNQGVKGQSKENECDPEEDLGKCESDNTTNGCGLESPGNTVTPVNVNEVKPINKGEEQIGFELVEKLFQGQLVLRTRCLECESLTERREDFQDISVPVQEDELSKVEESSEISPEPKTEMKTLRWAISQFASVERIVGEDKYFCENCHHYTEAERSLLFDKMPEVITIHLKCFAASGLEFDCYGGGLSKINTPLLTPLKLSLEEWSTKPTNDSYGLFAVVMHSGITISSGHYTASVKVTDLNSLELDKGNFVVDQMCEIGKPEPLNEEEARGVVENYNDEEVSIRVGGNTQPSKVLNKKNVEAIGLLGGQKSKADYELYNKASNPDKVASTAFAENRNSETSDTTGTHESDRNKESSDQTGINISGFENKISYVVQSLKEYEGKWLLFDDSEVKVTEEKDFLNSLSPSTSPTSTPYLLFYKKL
Sequence of Glucocorticoid receptor (Homo sapiens) (P04150 whole entry, looked up, the tested form may be a part): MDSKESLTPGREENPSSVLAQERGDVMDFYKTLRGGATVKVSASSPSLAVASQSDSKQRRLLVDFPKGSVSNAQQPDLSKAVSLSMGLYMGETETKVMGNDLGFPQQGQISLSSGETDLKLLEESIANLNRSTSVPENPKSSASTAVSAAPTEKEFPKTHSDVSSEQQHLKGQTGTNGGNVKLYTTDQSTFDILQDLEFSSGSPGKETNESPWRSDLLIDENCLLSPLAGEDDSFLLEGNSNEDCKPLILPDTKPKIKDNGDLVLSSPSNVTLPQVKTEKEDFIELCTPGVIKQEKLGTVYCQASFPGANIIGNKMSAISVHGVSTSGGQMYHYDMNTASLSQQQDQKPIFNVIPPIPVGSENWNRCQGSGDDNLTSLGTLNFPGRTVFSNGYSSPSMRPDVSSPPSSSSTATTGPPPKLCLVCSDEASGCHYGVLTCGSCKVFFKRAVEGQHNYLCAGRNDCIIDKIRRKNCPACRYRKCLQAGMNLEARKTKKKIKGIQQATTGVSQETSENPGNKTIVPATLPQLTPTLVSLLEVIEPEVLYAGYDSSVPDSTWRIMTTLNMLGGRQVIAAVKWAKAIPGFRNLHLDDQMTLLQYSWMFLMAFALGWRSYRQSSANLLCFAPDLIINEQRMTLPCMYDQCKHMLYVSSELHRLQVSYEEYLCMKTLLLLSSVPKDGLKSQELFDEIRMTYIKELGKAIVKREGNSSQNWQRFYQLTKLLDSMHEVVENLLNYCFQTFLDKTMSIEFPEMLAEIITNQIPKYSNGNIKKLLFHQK
Sequence of Lysosomal acid glucosylceramidase (Homo sapiens) (P04062 whole entry, looked up): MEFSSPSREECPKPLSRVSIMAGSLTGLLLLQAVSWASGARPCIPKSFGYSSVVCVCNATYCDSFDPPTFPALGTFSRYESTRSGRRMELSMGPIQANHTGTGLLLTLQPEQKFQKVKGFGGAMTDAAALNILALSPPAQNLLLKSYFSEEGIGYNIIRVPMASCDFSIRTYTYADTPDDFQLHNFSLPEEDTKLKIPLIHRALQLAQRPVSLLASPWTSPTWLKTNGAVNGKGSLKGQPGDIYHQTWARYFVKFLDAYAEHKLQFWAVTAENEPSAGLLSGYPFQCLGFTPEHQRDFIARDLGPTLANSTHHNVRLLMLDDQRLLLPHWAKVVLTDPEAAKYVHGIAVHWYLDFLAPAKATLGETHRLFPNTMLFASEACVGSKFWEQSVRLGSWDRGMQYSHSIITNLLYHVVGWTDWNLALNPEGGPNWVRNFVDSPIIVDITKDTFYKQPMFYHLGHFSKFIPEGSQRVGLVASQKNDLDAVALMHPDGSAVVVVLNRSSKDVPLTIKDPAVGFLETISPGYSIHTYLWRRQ
Sequence of Cytochrome P450 3A4 (Homo sapiens) (P08684 whole entry, looked up): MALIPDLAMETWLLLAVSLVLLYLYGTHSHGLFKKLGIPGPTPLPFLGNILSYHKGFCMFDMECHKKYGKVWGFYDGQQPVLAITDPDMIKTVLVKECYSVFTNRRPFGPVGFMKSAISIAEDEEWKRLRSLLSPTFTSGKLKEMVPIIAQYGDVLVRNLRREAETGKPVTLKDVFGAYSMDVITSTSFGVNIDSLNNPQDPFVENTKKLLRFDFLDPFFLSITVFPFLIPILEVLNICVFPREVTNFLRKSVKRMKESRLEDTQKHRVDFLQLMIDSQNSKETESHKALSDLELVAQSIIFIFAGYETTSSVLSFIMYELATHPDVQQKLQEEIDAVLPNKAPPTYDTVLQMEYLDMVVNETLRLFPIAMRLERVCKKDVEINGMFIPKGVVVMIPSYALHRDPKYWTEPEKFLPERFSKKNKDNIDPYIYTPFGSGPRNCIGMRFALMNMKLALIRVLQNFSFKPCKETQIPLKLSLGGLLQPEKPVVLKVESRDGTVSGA
Sequence of Cytochrome P450 1A2 (Homo sapiens) (P05177 whole entry, looked up): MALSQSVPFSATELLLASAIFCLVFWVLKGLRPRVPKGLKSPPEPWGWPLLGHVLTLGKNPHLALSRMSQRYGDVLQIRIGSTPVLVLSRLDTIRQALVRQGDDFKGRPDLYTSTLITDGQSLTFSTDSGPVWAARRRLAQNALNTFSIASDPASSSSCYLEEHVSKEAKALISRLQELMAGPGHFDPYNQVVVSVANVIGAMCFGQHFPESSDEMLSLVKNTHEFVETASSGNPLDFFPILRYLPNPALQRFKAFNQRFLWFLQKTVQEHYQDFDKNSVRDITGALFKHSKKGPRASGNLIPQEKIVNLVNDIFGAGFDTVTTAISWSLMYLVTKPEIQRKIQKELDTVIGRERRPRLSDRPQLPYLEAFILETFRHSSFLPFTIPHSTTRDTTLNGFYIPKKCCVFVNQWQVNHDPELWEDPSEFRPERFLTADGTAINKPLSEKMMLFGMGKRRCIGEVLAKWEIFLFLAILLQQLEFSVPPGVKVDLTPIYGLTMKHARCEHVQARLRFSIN
Sequence of 3',5'-cyclic-AMP phosphodiesterase 4B (Homo sapiens) (Q07343 whole entry, looked up): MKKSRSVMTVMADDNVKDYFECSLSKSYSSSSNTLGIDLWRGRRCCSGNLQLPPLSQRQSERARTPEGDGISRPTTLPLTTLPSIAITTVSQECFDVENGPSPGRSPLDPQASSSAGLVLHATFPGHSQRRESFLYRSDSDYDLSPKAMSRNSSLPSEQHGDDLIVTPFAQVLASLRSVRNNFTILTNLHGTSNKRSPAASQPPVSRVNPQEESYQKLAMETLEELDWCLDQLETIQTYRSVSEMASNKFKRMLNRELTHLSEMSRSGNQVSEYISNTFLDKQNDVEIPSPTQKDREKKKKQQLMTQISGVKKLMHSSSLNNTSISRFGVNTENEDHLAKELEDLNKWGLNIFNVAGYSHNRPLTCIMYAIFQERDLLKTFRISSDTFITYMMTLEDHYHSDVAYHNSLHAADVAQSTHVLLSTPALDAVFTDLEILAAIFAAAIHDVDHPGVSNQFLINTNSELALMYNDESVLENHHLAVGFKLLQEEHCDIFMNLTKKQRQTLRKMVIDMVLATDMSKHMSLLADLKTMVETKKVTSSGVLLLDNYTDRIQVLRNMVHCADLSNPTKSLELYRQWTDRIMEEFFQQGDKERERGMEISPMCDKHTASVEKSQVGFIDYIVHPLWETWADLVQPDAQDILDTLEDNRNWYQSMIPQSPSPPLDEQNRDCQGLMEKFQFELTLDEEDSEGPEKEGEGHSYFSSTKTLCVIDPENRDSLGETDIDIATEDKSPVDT

Turning to `CC(=O)NCCNc1nc(-c2ccccc2C(F)(F)F)nc2ccccc12`, the Potency was > 11.4 µM (inactive) in assay [1], 15.8 µM (active) in [3], > 46 µM (inactive) in [6] and > 46 µM (inactive) in assay [7]. In addition, the activity change, negative = inhibition in [2] was 3.94% (inactive); in [4], 4.42% (inactive); in [13], 9.13% (inactive). Besides, the activity, negative = inhibition in [5] is -7.86% (inactive). Besides, the compound was called inactive in assay [8], in assay [11] and in assay [12]. In addition, the Potency entry in assay [9], in assay [10], in [14] and in assay [15] was “inactive” throughout. Besides, the figures for the max response in [13] (setting [17]) and in assay [13] (setting [18]) were 11.9% and 23%, respectively.

Take `COc1ccc(CNc2ccnc(-c3ccccc3C(F)(F)F)n2)c(OC)c1`: the Potency in assay [1] was > 11.4 µM (inactive); in assay [3] it was 15.8 µM (active); in assay [6], > 46 µM (inactive); in assay [7], > 46 µM (inactive); in assay [16], 3.16 µM (active); in assay [14], 11.2 µM (active). Besides, the activity change, negative = inhibition in [2] is -17.1% (inactive); in assay [4], -5.1% (inactive); in assay [13], 6.23% (inactive). For the same compound, the activity, negative = inhibition in assay [5] was 1.22% (inactive). For the same compound, the compound was called inactive in assay [8], in [11] and in [12]. Also, the Potency entry in assay [10] and in assay [15] was “inactive” throughout. For the same compound, the max response in [13] (setting [17]) was 3.1%; in assay [13] (setting [18]), 8.88%.

For `COCCNc1ccnc(-c2cccc(NS(C)(=O)=O)c2)n1`, the Potency in [1] was > 11.4 µM (inactive); in [3] it was 2 µM (active); in assay [6], > 46 µM (inactive); in [7] it was > 46 µM (inactive). The activity change, negative = inhibition in assay [2] was -8.74% (inactive); in [4], 12.6% (inactive); in assay [13], 9.23% (inactive). In addition, the activity, negative = inhibition in assay [5] is -1.1% (inactive). Moreover, the call in [8], in assay [11] and in [12] was inactive. For the same compound, the Potency result in assay [9], in assay [10], in assay [14] and in assay [15] was “inactive” in each case. For the same compound, the max response in assay [13] (setting [17]) stood at 14.8%; in assay [13] (setting [18]) it was 25.9%.

`CN(C)Cc1ccccc1-c1nccc(N(C)C)n1`: the Potency in assay [1] is > 11.4 µM (inactive); in [3], 12.6 µM (active); in assay [6] it was > 46 µM (inactive); in assay [7] it was > 46 µM (inactive). For the same compound, the activity change, negative = inhibition in [2] is 23.3% (inactive); in assay [4], -0.313% (inactive); in assay [13], 2.35% (inactive). The activity, negative = inhibition in [5] is 10.1% (inactive). Besides, the call in assay [8], in assay [11] and in assay [12] was inactive. Moreover, the Potency entry in assay [9], in assay [10], in [14] and in assay [15] was “inactive” throughout. Further, the results for the max response in [13] (setting [17]) and in [13] (setting [18]) were 4.56% and 7.89%, respectively.
